# Compound activity (PubChem BioAssay)
# Many of the other results were omitted from the sample, so hits are more common in it than they were.
# IDE exosite FP – insulin-degrading enzyme (human) exo-site inhibition; P14735; purified IDE, FL-6b probe fluorescence polarization; hits give low values; z-score at 20 µM; 6.3% of 17,000 active; AID 1259349;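 active means z-score of -3 or lower, meaning strong loss of probe binding signal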;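 further: His-tagged human IDE residues 42-1019 made in E. coli with 30 nM FL-6b probe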
# Target sequence (P14735 42-1019 limits assumed): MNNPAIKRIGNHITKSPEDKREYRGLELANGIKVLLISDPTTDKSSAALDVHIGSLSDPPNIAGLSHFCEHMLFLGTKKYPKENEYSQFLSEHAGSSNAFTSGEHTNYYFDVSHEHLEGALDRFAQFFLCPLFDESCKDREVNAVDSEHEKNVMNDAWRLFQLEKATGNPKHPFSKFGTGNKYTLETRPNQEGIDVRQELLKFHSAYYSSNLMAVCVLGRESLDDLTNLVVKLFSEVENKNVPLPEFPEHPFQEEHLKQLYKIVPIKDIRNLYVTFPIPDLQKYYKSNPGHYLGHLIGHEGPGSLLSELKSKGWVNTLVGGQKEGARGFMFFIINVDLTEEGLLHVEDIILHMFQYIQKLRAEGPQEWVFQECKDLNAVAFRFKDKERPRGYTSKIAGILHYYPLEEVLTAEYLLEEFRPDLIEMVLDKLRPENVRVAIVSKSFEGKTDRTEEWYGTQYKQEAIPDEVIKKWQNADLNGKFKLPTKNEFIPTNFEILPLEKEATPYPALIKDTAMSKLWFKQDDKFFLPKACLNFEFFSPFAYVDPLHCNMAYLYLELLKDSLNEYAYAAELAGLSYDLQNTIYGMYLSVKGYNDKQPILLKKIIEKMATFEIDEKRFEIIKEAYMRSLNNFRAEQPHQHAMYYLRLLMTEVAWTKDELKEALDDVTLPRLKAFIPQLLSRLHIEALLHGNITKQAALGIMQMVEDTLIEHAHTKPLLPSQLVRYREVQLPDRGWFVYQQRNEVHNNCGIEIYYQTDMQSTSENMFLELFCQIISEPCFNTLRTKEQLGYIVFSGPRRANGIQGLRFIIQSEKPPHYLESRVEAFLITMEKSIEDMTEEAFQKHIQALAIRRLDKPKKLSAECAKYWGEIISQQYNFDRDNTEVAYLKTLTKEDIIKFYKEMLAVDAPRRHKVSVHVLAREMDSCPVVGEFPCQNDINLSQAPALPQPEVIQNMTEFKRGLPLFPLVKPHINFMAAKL
# * hit, by the source's call; ! = a repeat was not active.
SMILES,IDE exosite FP
COCC(=O)Nc1ccc2c(c1)C(=O)N(C)[C@@H]1CC[C@H](CC(=O)N3CCc4ccccc4C3)O[C@H]1CO2,-1.9
COc1ccc(C#Cc2ccc([C@H]3[C@H](CO)N4CCCCN(C(=O)c5ccncc5)C[C@@H]34)cc2)cc1,2.1
CC(C)CC#Cc1ccc([C@H]2[C@H](CO)N3C(=O)CN(C(=O)NC4CCCCC4)C[C@@H]23)cc1,0.26
Cc1cccc(-c2ccc([C@H]3[C@@H](CO)N4C(=O)CN(C(=O)c5cccnc5)C[C@H]34)cc2)c1,-15*
Cc1ccccc1S(=O)(=O)N1CCCCN2[C@H](CO)[C@H](c3ccc(-c4cncnc4)cc3)[C@@H]2C1,4.5
C[C@@H]1CNC(=O)[C@H](Cc2ccc(C(F)(F)F)cc2)CCn2nncc2COC1,1.1
OC[C@H]1[C@@H](c2ccc(C#CC3(O)CCCC3)cc2)[C@H]2CN(Cc3cccnc3)CCCCN21,0.43
CN(C)C(=O)c1cccc(-c2ccc([C@@H]3[C@H]4CN(C(=O)Cc5ccccc5)CC(=O)N4[C@H]3CO)cc2)c1,0.16
CO[C@@H]1CN(C)C(=O)c2cc(NC(=O)c3cc(C)on3)ccc2OC[C@@H](C)N(C(=O)C2CCC2)C[C@H]1C,-1
CC(=O)N(C[C@@H]1N[C@@H](CO)[C@H]1c1ccc(-c2ccc(F)cc2)cc1)C(C)C,2.3
CCCC#Cc1ccc([C@H]2[C@H](CO)N3CCCCN(S(=O)(=O)c4ccccc4F)C[C@@H]23)cc1,0.098
COc1ccccc1-c1ccc([C@H]2[C@@H](CO)N3CCCCN(C(=O)c4ccncc4)C[C@H]23)cc1,-17*
COc1cccc(C#Cc2ccc([C@H]3[C@@H](CO)N4C(=O)CN(C(=O)c5ccccc5)C[C@H]34)cc2)c1,-3.8*
C[C@@H]1CN([C@H](C)CO)C(=O)CCCn2nncc2CO[C@@H]1CN(C)Cc1cccc(C(F)(F)F)c1,0.26
CC(C)NC(=O)Nc1cccc2c1O[C@H](CN(C)C(=O)Nc1ccccc1)[C@H](C)CN([C@H](C)CO)C2=O,0.5
CC(=O)N1CCCCN2[C@H](CO)[C@@H](c3ccc(-c4ccncc4)cc3)[C@@H]2C1,1.5
O=C(CN1CCOCC1)N[C@@H]1CC[C@H](CCn2cc(C3CC3)nn2)O[C@@H]1CO,0.45
COc1cccc(C(=O)Nc2ccc3c(c2)C(=O)N(C)[C@H]2CC[C@@H](CC(=O)N[C@@H](C)c4ccccc4)O[C@@H]2CO3)c1,-7*
N#Cc1ccc(-c2ccc([C@H]3[C@@H](CO)N4C(=O)CN(C(=O)C5CCCCC5)C[C@@H]34)cc2)cc1,4
O=C(C1CCOCC1)N1CC(=O)N2[C@@H](CO)[C@@H](c3ccc(Br)cc3)[C@@H]2C1,1.4
OC[C@H]1[C@@H](c2ccc(C#Cc3ccccc3F)cc2)[C@@H]2CN(CC3CCOCC3)CCCCN12,-2.9
O=S(=O)(c1cccs1)N1CCCCN2[C@@H](CO)[C@@H](c3ccc(/C=C/c4ccccc4)cc3)[C@@H]2C1,-3.2*
CN1CCN(C(=O)C[C@H]2CC[C@@H]3[C@H](COC[C@H](O)CN3Cc3cccc(-c4ccncc4)c3)O2)CC1,-1
C/C=C/c1ccc(C2[C@H]3CNC[C@@H]2N3S(=O)(=O)Cc2ccccc2)cc1 (stereo not given in full),0.98
COc1ccccc1-c1ccc([C@H]2[C@@H](CO)N3CCCCN(C(=O)c4cccnc4)C[C@@H]23)cc1,0.24
SMILES,IDE exosite FP
CCS(=O)(=O)N1CCCCN2[C@H](C1)[C@H](c1ccc(-c3ccccc3C)cc1)[C@@H]2CO,-0.65
O=C1C[C@@H](c2ccccc2)C(=O)N[C@@H](c2ccccc2)C/C=C\C[C@@H](c2ccccc2)N1,-0.22
CC(=O)N(C)C[C@@H]1[C@H](c2ccc(-c3cccnc3)cc2)[C@H](CO)N1C(=O)C1CC1,0.051
CN(C)C(=O)c1cccc(-c2ccc([C@H]3[C@H](CO)N4C(=O)CN(C(=O)C5CCC5)C[C@@H]34)cc2)c1,0.83
CC(C)CC#Cc1ccc([C@@H]2[C@H](CO)N3C(=O)CN(C(=O)NC4CCCCC4)C[C@@H]23)cc1,1.4
O=C1N[C@H](Cc2ccccc2)COCc2cn(nn2)CC[C@@H]1Cc1cccc(F)c1,0.6
CC(=O)N1CCCCN2[C@H](C1)[C@@H](c1ccc(C#Cc3ccccc3F)cc1)[C@@H]2CO,-4.5*
OC[C@H]1[C@@H](c2ccc(-c3ccc(F)cc3)cc2)[C@@H]2CN(Cc3cccnc3)CCCCN12,-1.7
OC[C@H]1Nc2ccc(-c3cccc(F)c3)cc2[C@@H]2[C@H]1CCN2Cc1ccc(F)cc1,1.3
CC(C)C#Cc1ccc([C@@H]2[C@@H](CO)N3C(=O)CN(C(=O)NC4CCCC4)C[C@@H]23)cc1,-0.17
CC(=O)N1CCCCN2[C@H](C1)[C@H](c1ccc(-c3ccncc3)cc1)[C@@H]2CO,4.1
COc1ccccc1-c1ccc(C2[C@@H]3CN(S(=O)(=O)c4ccc(C)cc4)C[C@H]2N3)cc1 (stereo not given in full),-1.2
C[C@H]1CC(=O)N[C@H](c2ccccc2)C/C=C\C[C@H](c2ccc3c(c2)OCO3)NC1=O,0.55
CCC(=O)NC[C@@H]1[C@@H](c2ccc(-c3cccc(F)c3)cc2)[C@@H](CO)N1CC1CC1,0.31
CCS(=O)(=O)N1CC(=O)N2[C@H](CO)[C@@H](c3ccc(-c4ccccc4C)cc3)[C@H]2C1,-0.81
CCCC#Cc1ccc([C@H]2[C@H](CO)N3CCCCN(C(=O)NC4CCCC4)C[C@@H]23)cc1,-8.2*
CN(C)CC#Cc1ccc([C@@H]2[C@H](CO)N3CCCCN(C(=O)CN(C)C)C[C@@H]23)cc1,4
CN(C)C(=O)c1cccc(-c2ccc([C@@H]3[C@@H](C#N)N(C(=O)C4CCC4)[C@H]3CO)cc2)c1,-0.093
O=C(N[C@@H]1CC[C@H](CCNS(=O)(=O)c2ccc(F)cc2)O[C@@H]1CO)C1CCC1,3.5
COc1cccc(C#Cc2ccc([C@@H]3[C@H](CO)N4C(=O)CN(C(=O)C5CC5)C[C@@H]34)cc2)c1,-6.3*
CCCC#Cc1cnc2c(c1)C(=O)N([C@H](C)CO)C[C@H](C)[C@@H](CN(C)C(=O)Nc1cc(F)ccc1F)O2,-1.7
CN1C(=O)c2cc(NC(=O)Nc3ccccc3Cl)ccc2OC[C@@H]2O[C@H](CC(=O)NCCCN3CCOCC3)CC[C@@H]21,-4.7*
CCCNC(=O)Nc1ccc2c(c1)OC[C@@H](C)N(C(=O)C1CCOCC1)C[C@@H](C)[C@@H](OC)CN(C)C2=O,0.59
CC(C)(C)[S@@](=O)N1Cc2cc(C(=O)NCc3ccccc3F)nc(-c3cccc(-c4cncnc4)c3)c2[C@H]1CCO,-5.5*
CN1C(=O)c2cc(NC(=O)Nc3ccccc3Cl)ccc2OC[C@H]2O[C@H](CC(=O)O)CC[C@H]21,-0.35
SMILES,IDE exosite FP
O=C(C1CC1)N1CCCCN2[C@H](C1)[C@H](c1ccc(C#CC3CCCC3)cc1)[C@@H]2CO,2.8
C[C@H](O)C#Cc1ccc([C@@H]2[C@@H](CO)N3CCCCN(CC4CC4)C[C@H]23)cc1,-0.57
C/C=C/c1ccc([C@H]2[C@@H](CO)N(C(C)=O)[C@@H]2CNC(=O)NCCC)cc1,1
O=C(c1cnccn1)N1CC(=O)N2[C@H](CO)[C@@H](c3ccc(C4=CCCCC4)cc3)[C@@H]2C1,-1.7
O=C1CN(S(=O)(=O)Cc2ccccc2)C[C@H]2[C@@H](c3ccc(C#Cc4ccc(F)cc4)cc3)[C@@H](CO)N12,-1.4
COc1ccccc1-c1ccc([C@@H]2[C@H](CO)N3CCCCN(C(=O)CN4CCOCC4)C[C@@H]23)cc1,-15*
COc1ccc([C@@H]2C/C=C\C[C@@H](c3ccc4c(c3)OCO4)NC(=O)[C@H](c3ccccc3)CC(=O)N2)c(OC)c1,2
Cc1nn(C)cc1NC(=O)C[C@H]1CC[C@@H]2[C@H](COc3ccc(NC(=O)C4CCOCC4)cc3C(=O)N2C)O1,-1.2
